About 13,000 (27%) of roughly 48,000 compounds showed an effect of 50% or more. The list shows a part of the results.
These compounds were tested on Wolbachia pipientis (assay: Anti-Wolbachia Cell-Based Screen). Conditions: 5 µM.
Type: functional
Design: scale not given: in the data most compounds retested in dose-response had high values
With `COc1ccc(-c2nc(CN3CCN(CCO)CC3)co2)cc1` the “Percent Effect” value was 6.071%.
For `COCC(C)N(C)C(=O)c1nc(S(C)(=O)=O)n2ccccc12` (stereo not given), the “Percent Effect” value was -2.923%.
For `Cc1nnc(NC(=O)NCc2cc(F)cc(F)c2)s1`, the “Percent Effect” value was 4.254%.
For `CCN1CCC(CC(=O)N2CCc3sc(C(=O)N(C)C)cc3C2)CC1`, the “Percent Effect” value was -40.78%.
For `CC(CS(C)(=O)=O)N(C(=O)CCc1ccc(Cl)s1)C1CC1` (stereo not given), the “Percent Effect” value was -4.139%.
For `COc1ccc(CN2CCCn3nnc(COCC4CC4)c3C2)cc1.O=C(O)C(F)(F)F`, the “Percent Effect” value was -11.72%.
For `O=C(O)C(F)(F)F.O=C([C@H]1C[C@@H]2CCN(c3cccc(F)c3)C[C@H]2O1)N1CCCCO1`, the “Percent Effect” value was 96.52%.
`Cc1cccc(NC(=O)CCNCc2c(C)nn(C)c2N(C)C)n1` was tested, and the “Percent Effect” value was -6.985%.
In the case of `N#Cc1ccccc1N1CC2(CCCCN2CC2CC2)CC1=O.O=C(O)C(F)(F)F` (stereo not given), the “Percent Effect” value is reported as -5.23%.
In the case of `Cc1ccc(CN2CCC3(CC2)CN(c2ccccc2)C(=O)CO3)o1.O=C(O)C(F)(F)F`, the “Percent Effect” value is reported as 119.8%.
In the case of `CC(C)Nc1cccc(C(=O)NCC(O)c2ccc(F)cc2F)c1` (stereo not given), the “Percent Effect” value is reported as 1.201%.
For `CCc1c(C)nc2n(c1=O)CC(C(=O)NCc1cccs1)CS2` (stereo not given), the “Percent Effect” value was 101.3%.
`Cn1cccc1C(=O)N1C[C@@H]2COC[C@]2(CNS(C)(=O)=O)C1` was tested, and the “Percent Effect” value was -3.959%.
With `Clc1cncc(NCc2cccc(COC3CCOCC3)c2)n1` the “Percent Effect” value was -1.49%.
`CCN(C(=O)CN1CCC(c2ccccc2)C1)C1CC1` (stereo not given) was tested, and the “Percent Effect” value was 4.674%.
`Cc1nc(-c2cccc(C(=O)N(C)CC(C)O)c2)cs1` (stereo not given) was tested, and the “Percent Effect” value was -6.133%.
With `Cc1occc1C(=O)N1C[C@@H](C(=O)N2CCCCO2)C[C@H]2OCC[C@H]21` the “Percent Effect” value was -3.518%.
For `O=S(=O)(C1CC1)N1CCOCC2(CN(c3ncccn3)CCO2)C1` (stereo not given), the “Percent Effect” value was -5.762%.
`N#Cc1cc(NS(=O)(=O)c2cc(C(=O)O)cc(Cl)c2Cl)ccc1F` was tested, and the “Percent Effect” value was 118.7%.
For `C(=C\c1ccc(CN2CCCC2)cn1)/c1ccccc1`, the “Percent Effect” value was -4.188%.
With `CCOC(=O)c1c(NC(=O)CN2CCN(C(C)=O)CC2)sc(C)c1C` the “Percent Effect” value was 112.4%.
`O=S(=O)(Cc1c(F)cccc1Cl)Cc1nnnn1C1CC1` was tested, and the “Percent Effect” value was 95.69%.
For `CCn1c(C)nnc1CN(C)C1CCN(CCS(=O)(=O)CC)C1` (stereo not given), the “Percent Effect” value was 144.9%.
For `CCCS(=O)(=O)N1CCN(c2cc(-n3nc(C)cc3C)nc(C)n2)CC1`, the “Percent Effect” value was 56.72%.
For `CCC(=O)N1CCC1c1cc(NC2CCCC2)nc(C)n1` (stereo not given), the “Percent Effect” value was 124.3%.
With `Cc1nsc(N2CCN(C(=O)Nc3cccc(F)c3)CC2)n1` the “Percent Effect” value was -8.293%.
For `COCC(=O)N1C[C@H]2CN(Cc3csc(C)n3)C(=O)[C@H]2C1.O=C(O)C(F)(F)F`, the “Percent Effect” value was -18.32%.
`Cc1ccoc1C(=O)N1CCCN(Cc2cnn(C)c2)CC1` was tested, and the “Percent Effect” value was 85.33%.
With `CCOC(=O)CNC(=O)C1OC(c2ccccc2)=NN1C(C)=O` (stereo not given) the “Percent Effect” value was 105.7%.
For `CC(C)(C)OC(=O)Cn1cccc(S(=O)(=O)N2CCCCCC2)c1=O`, the “Percent Effect” value was -1.938%.
With `O=C(c1nc(=O)[nH][nH]1)N1CCCN(CC2CCCCC2)CC1` the “Percent Effect” value was 4.28%.
With `COC(=O)N1CCN(Cc2ccccc2C(C)(C)C#N)CC1` the “Percent Effect” value was -9.14%.
In the case of `Cn1cc(CN2CCC(F)(F)C3(CCN(c4ccccn4)C3)C2)cn1.O=C(O)C(F)(F)F.O=C(O)C(F)(F)F` (stereo not given), the “Percent Effect” value is reported as 97.58%.
In the case of `COCCN(C)C[C@@H]1CCC[C@@H]2CN(Cc3ccc(OC)nc3)C[C@@H]21.O=C(O)C(F)(F)F.O=C(O)C(F)(F)F`, the “Percent Effect” value is reported as 8.299%.
With `CN(CCCOc1ccc(F)cc1)Cc1nc2c(cnn2C)c(=O)[nH]1` the “Percent Effect” value was -3.245%.
In the case of `CC(C)c1n[nH]c(C2CN(C(=O)CCn3ccccc3=O)CCO2)n1` (stereo not given), the “Percent Effect” value is reported as 2.958%.
For `O=c1c(-c2ccnc(N3CCC[C@H]3CO)n2)cnc2sccn12`, the “Percent Effect” value was 102.3%.
With `C[C@H]1CN(C(=O)c2cccnc2)C[C@@]12CCN(CCN1CCCC1)C2=O` the “Percent Effect” value was 107.9%.
`CCOCC1CN(S(=O)(=O)N(C)C)Cc2cnn(CC3CC3)c21.O=C(O)C(F)(F)F` (stereo not given) was tested, and the “Percent Effect” value was -12.89%.
`CC(=O)NCCNC(=O)c1sc(-c2ccc(C)cc2C)nc1C` was tested, and the “Percent Effect” value was -3.584%.
With `Nc1ncc(-c2ccc(Cl)cc2)c(C2CCCNC2)n1` (stereo not given) the “Percent Effect” value was 110.4%.
For `Cc1ccc2cccc(S(=O)(=O)N(C)C3CCCN(C)C3)c2n1` (stereo not given), the “Percent Effect” value was 110%.
`CCCc1cc(C(=O)NCCn2nc3ccccn3c2=O)[nH]n1` was tested, and the “Percent Effect” value was 0.6756%.
In the case of `Cc1nc(C)n(CC2CCCN(c3ncnc4[nH]ccc34)C2)n1` (stereo not given), the “Percent Effect” value is reported as 6.618%.
`Cc1cc(C)n(CCN(C)c2ccc(-c3nc(C4CC4)no3)cn2)n1` was tested, and the “Percent Effect” value was -7.447%.
For `N#Cc1c(N)nc2c(c1-c1cnc(N3CCCC3)nc1)COCC2`, the “Percent Effect” value was 84.51%.
With `FC(F)(F)Oc1ccc(-c2c[nH]c([C@@H]3COCCN3)n2)cc1` the “Percent Effect” value was -3.996%.
With `COc1ccc(CC(=O)N2CC[C@@H]3[C@H](CC2)N(C)CCS3(=O)=O)cc1.O=C(O)C(F)(F)F` the “Percent Effect” value was 16.94%.
For `CC(C)(NC(=O)c1scnc1Cl)c1ccccc1`, the “Percent Effect” value was -10.08%.
In the case of `COc1ccccc1S(=O)(=O)N1CCN(C)[C@@H]2CS(=O)(=O)C[C@@H]21`, the “Percent Effect” value is reported as -4.767%.
In the case of `c1ccc(OC2CCCC2)c(CNC2CCc3ncnn3C2)c1` (stereo not given), the “Percent Effect” value is reported as 12.7%.
With `Cc1nnsc1CN(C)C(=O)CN1CC2(CCNCC2)OC1=O` the “Percent Effect” value was -6.607%.
In the case of `O=C(NC[C@H]1OC[C@@H](NCc2cccs2)[C@@H]1O)N1CCOCC1`, the “Percent Effect” value is reported as 1.798%.
With `CCC(CO)N(Cc1ccccn1)C(=O)c1ncccc1C` (stereo not given) the “Percent Effect” value was -0.3576%.
`CNc1nc(C)cc(NCc2cc(C)cc3c(C)c(C)[nH]c23)n1` was tested, and the “Percent Effect” value was -6.475%.
In the case of `CN(C)C[C@H]1OC[C@@H]2CCN(C(=O)c3ccco3)C[C@@H]21.O=C(O)C(F)(F)F`, the “Percent Effect” value is reported as 5.332%.
With `CC(c1nc(C2CC2)no1)N1CCN(Cc2ccccc2F)CC1` (stereo not given) the “Percent Effect” value was 3.653%.
With `CS(=O)(=O)Cc1ccc(OCc2ccc(F)cc2)cc1` the “Percent Effect” value was -17.41%.
In the case of `CCOCCN1CCn2c(C)nnc2C1`, the “Percent Effect” value is reported as 4.517%.
In the case of `CCc1nc(C)c(C(=O)NCCNc2ncnc3sccc23)s1`, the “Percent Effect” value is reported as -61.04%.
`COc1ccc(CN(Cc2ccccn2)Cc2cncn2C)cc1.O=C(O)CC(O)(CC(=O)O)C(=O)O` was tested, and the “Percent Effect” value was 130.6%.
`COCc1nc(CNC(=O)c2cc(C)c(C)[nH]c2=O)no1` was tested, and the “Percent Effect” value was -2.692%.
For `Cn1ncc2c1C(COCC1CC1)CN(Cc1ccsc1)C2` (stereo not given), the “Percent Effect” value was 99.94%.
For `COc1ccccc1-c1nccnc1C1CCN(C(C)=O)CC1`, the “Percent Effect” value was 137.3%.
`O=C(c1cc[nH]n1)N1CCc2ncnc(N3CCSCC3)c2CC1` was tested, and the “Percent Effect” value was 19.12%.
In the case of `CC(C)NC(=O)N1C[C@H]2C[C@H](C(=O)NCc3ccccc3)[C@@H](C1)O2`, the “Percent Effect” value is reported as -9.895%.
For `CCN(C(=O)c1ccc2nnc(C3CCN(C(C)=O)C3)n2c1)C(C)C` (stereo not given), the “Percent Effect” value was -2.519%.
For `COCCc1noc(CN(C)c2nc(C)nc(C)c2C)n1`, the “Percent Effect” value was 89.33%.
For `Cc1nc(CN(C)C2CCCN(c3cccnn3)C2)no1` (stereo not given), the “Percent Effect” value was -8.023%.
With `Nc1ncc(-c2ccc(C(F)(F)F)cc2)c(C2CCCNC2)n1` (stereo not given) the “Percent Effect” value was 52.9%.
`CCC1CN(C(=O)c2cnc(-c3cnn(C)c3)s2)CCO1` (stereo not given) was tested, and the “Percent Effect” value was -21.53%.
`COCCN1CCC(CNc2nccc(-c3cnn(C)c3)n2)CC1` was tested, and the “Percent Effect” value was 12.08%.
In the case of `c1cn(Cc2nnc(C3CCN(C4CCNCC4)CC3)n2C2CC2)cn1`, the “Percent Effect” value is reported as -5.551%.
With `CN1C[C@@H](n2cnc(-c3ccccc3)c2-c2ncc[nH]2)C[C@H]1C(=O)O` the “Percent Effect” value was -3.61%.
With `NS(=O)(=O)CCN1CCOC(c2ccc(Cl)cc2)C1` (stereo not given) the “Percent Effect” value was -9.973%.
`Cc1nn(C2CCCCC2)c2nc(C(C)(C)CN3CCOCC3)[nH]c12` was tested, and the “Percent Effect” value was 104.5%.
In the case of `Cc1ncccc1Oc1nccnc1C1CCCN(C(C)C)C1` (stereo not given), the “Percent Effect” value is reported as 134.2%.
`CC(=O)NCc1ccc(S(=O)(=O)NC(=O)c2ccc3c(c2)COC3)cc1` was tested, and the “Percent Effect” value was -5.848%.
For `O=S(=O)(NC1=NCN(CCc2cccs2)CN1)c1ccc(F)cc1`, the “Percent Effect” value was 4.244%.
With `Cc1nc(C)n(CC2CCCN(CC(=O)Nc3nncs3)C2)n1` (stereo not given) the “Percent Effect” value was -5.341%.
`CC(SCc1ccc(Br)c2cccnc12)C(N)=O` (stereo not given) was tested, and the “Percent Effect” value was -7.187%.
`N#Cc1cccnc1N1CCCC(CO)(Cc2ccccc2F)C1` (stereo not given) was tested, and the “Percent Effect” value was 12.54%.
In the case of `CC1=Nc2c(c(=O)[nH]n2C2CCCC2)C(c2cccc(O)c2)S1` (stereo not given), the “Percent Effect” value is reported as 4.051%.
In the case of `Brc1cnc(NCCCOC2CCOCC2)nc1`, the “Percent Effect” value is reported as -7.222%.
With `Cc1cccc(N2CCOCC3(C2)CN(c2cccnc2)C(=O)CO3)n1` (stereo not given) the “Percent Effect” value was 106.1%.
In the case of `CC(C)c1noc(CN2CCN(C(=O)c3cc(Cl)ccc3F)CC2)n1`, the “Percent Effect” value is reported as 113.5%.
`COc1ccc(N2CCCC3(C2)CN(c2ncccn2)CCO3)cc1` (stereo not given) was tested, and the “Percent Effect” value was 2.929%.
`Cc1cccc(CN2CCC3(CCCN(C(=O)CN(C)C)C3)C2=O)n1` (stereo not given) was tested, and the “Percent Effect” value was 1.32%.
`Cc1cc(CNS(=O)(=O)CCCC#N)ccc1N(C)C` was tested, and the “Percent Effect” value was 89.17%.
For `COCc1cc(C[C@@H]2CC[C@H](O)[C@@H](CNCC(C)C)O2)no1`, the “Percent Effect” value was -7.367%.
For `Cc1cc(C)nc(NC2CCc3nc(C)nn3C2)n1` (stereo not given), the “Percent Effect” value was 12.23%.
For `CN(Cc1ccco1)[C@@H]1CN(Cc2nccn2C)[C@@H]2CCCO[C@H]12.O=C(O)C(F)(F)F.O=C(O)C(F)(F)F.O=C(O)C(F)(F)F`, the “Percent Effect” value was -0.8776%.
For `CCc1nc(CN(C)C2CCCN(c3cccnn3)C2)no1` (stereo not given), the “Percent Effect” value was 81.94%.
For `CC1(C)[C@H](Cc2cc(CN3CCCCC3)on2)C[C@@H]1NC(=O)C1CC1`, the “Percent Effect” value was 0.3573%.
`CCOC1CCCN(C(=O)c2[nH]nc(C(C)C)c2Br)C1` (stereo not given) was tested, and the “Percent Effect” value was -3.012%.

Source: ChEMBL document CHEMBL3988442, “University of Dundee, Small-Polar-MMV Screening Library” (2021)
